The supplement of paper PMC9262897, “Low-cost anti-mycobacterial drug discovery using engineered E. coli” (Nature Communications, 2022)
Where a name gives a salt, the structure may show the parent alone. ± gives the standard deviation of the averaged measurements.

What follows are molecules tested on E. coli TESEC Mtb Alr (assay: growth (OD600 after 10 h); higher = more growth (less inhibition)). Details: arabinose 10000000 nM; compound 0.1 mM; raw OD600 reference: median of DMSO wells 0.146, cell-free background 0.041.
Procedure: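 TESEC Mtb Alr E. coli, or the Alr+ wild-type control, in 384-well plates with Prestwick library compounds at 0.1 mM and 1% DMSO, across arabinose induction levels of 1E3 to 1E7 nM. Growth is read as OD600 after 10 h at 37 °C in triplicate biological replicates.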

SMILES | growth
CN1CCc2cccc3c2[C@H]1Cc1ccc(O)c(O)c1-3 [R(-) Apomorphine hydrochloride hemihydrate] | 0.14 ± 0.0033
CN1CCCN(C(c2ccccc2)c2ccc(Cl)cc2)CC1 (stereo not drawn) [Homochlorcyclizine dihydrochloride] | 0.0545 ± 0.00056
Cc1ncc(CO)c(CO)c1O [Pyridoxine hydrochloride] | 0.168 ± 0.017
O=C(NCC(O)CO)c1c(I)c(C(=O)NCC(O)CO)c(I)c(N(CCO)C(=O)CO)c1I (stereo not drawn) [Ioversol] | 0.169 ± 0.0037
C[C@@H]1[C@H](O)[C@@H](C)/C=C/C=C/C=C/C=C/C=C/C=C/C=C/[C@H](O[C@@H]2O[C@H](C)[C@@H](O)[C@H](N)[C@@H]2O)C[C@@H]2O[C@](O)(C[C@@H](O)C[C@@H](O)[C@H](O)CC[C@@H](O)C[C@@H](O)CC(=O)O[C@H]1C)C[C@H](O)[C@H]2C(=O)O [Amphotericin B] | 0.261 ± 0.0027
C=Cc1c(C)c2cc3nc(cc4[nH]c(cc5nc(cc1[nH]2)C(C)=C5CCC(=O)O)c(CCC(=O)OC)c4C)[C@@]1(C)C3=CC=C(C(=O)OC)C1C(=O)OC.C=Cc1c(C)c2cc3nc(cc4[nH]c(cc5nc(cc1[nH]2)C(C)=C5CCC(=O)OC)c(CCC(=O)O)c4C)[C@@]1(C)C3=CC=C(C(=O)OC)C1C(=O)OC (stereo partly drawn) [Verteporfin] | 0.218 ± 0.0072
CC(C)C[C@H](NC(=O)[C@@H](O)[C@H](N)Cc1ccccc1)C(=O)O [Ubenimex] | 0.132 ± 0.0031
CC(COc1ccccc1)N(CCCl)Cc1ccccc1 (stereo not drawn) [Phenoxybenzamine hydrochloride] | 0.0621 ± 0.00078
